About 1,600 (0.8%) of roughly 200,000 compounds were called active.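 The calls were made as follows: active = plate Z-score above 3 for both tubulin-high and condensed-nucleus cell shares, with cell loss under 80%, at 10 µM; inactive = the rest, inconclusive results apart.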 The entries come from a sample that favours actives as a whole.

The nature of the experiment: microtubule stabilizers in HeLa cells, primary screen, imaging, high-content imaging (AID 2205).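 As to % tubulin-high responders: anti alpha tubulin signal scored within the nucleus-defined area of each cell.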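 As to toxicity: 0% = mean cell density of plate MIN control wells and 100% = no cells.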 The conditions noted are these: HeLa tubulin immunostaining HCS, 24 h, at 10 µM; % Hoechst-high responders: measured here: nuclear condensation Hoechst responders, stronger effect = higher value, share of cells brighter than vehicle mean+2SD; % tubulin-high responders: stronger effect = higher value, share of cells brighter than vehicle mean+2SD; toxicity: measured here: cytotoxicity by cell density.
Take `CCCCOc1ccc(NC(=O)[C@@H]2CCCN2C(=O)C2CCN(S(=O)(=O)c3ccc(C)cc3)CC2)cc1`: the % Hoechst-high responders is 12%, the % tubulin-high responders was 23.9% (active) and the toxicity is 63.4%.
Taken in the same sequence, the figures for `CCOC(=O)c1cc(NC(=O)c2cccnc2)cc(C(=O)OCC)c1` were 1.98%, 4.37% (inactive) and 5.37%.
For `FC(F)(F)c1nnc2ccc(N3CCN(c4ccccc4)CC3)nn12`, the % Hoechst-high responders came to 1.98%, the % tubulin-high responders is 0.88% (inactive) and the toxicity was 7.36%.
Taken in the same sequence, the figures for `COc1ccc(-c2n[nH]c(C)c2-c2ccc(OC)c(OC)c2)c(O)c1` were 19%, 42.8% (active) and 76%.
The like results for `Cc1ccc2nc(-c3ccncc3)cc(C(=O)Nc3ccc4c(c3)OCCO4)c2c1` were, in that order, 4.59%, 3.49% (inactive) and 10%.
As for `COc1ccc(Nc2oc(-c3ccccc3Cl)nc2C#N)cc1`, the % Hoechst-high responders is 19.8%, the % tubulin-high responders is 22.5% (active) and the toxicity is 63.9%.
The like results for `CCO[C@H]1OC(C(=O)Nc2ccccc2)=C[C@@H](C2CC2)[C@@H]1CCCO` were, in that order, 1.42%, 1.2% (inactive) and 3.73%.
Consider `CC1CCN(c2ccc([N+](=O)[O-])cc2C(N)=O)CC1`, for which the % Hoechst-high responders amounted to 1.09%, the % tubulin-high responders is 5.37% (inactive) and the toxicity stood at 13%.
For `COC(=O)CSC1=C(C#N)C(c2ccccc2OC)C(C(=O)OC)C(=O)N1` (stereo unspecified), the % Hoechst-high responders came to 1.9%, the % tubulin-high responders is 3.79% (inactive) and the toxicity came to 6.69%.
Taken in the same sequence, the figures for `CCN1/C(=C\c2ccc3ccccc3[n+]2CC)Sc2cc(C)ccc21` were 5.5%, 8.18% (active) and 19.1%.
Taken in the same sequence, the figures for `CCOc1ccc(NC(=S)N2CCC(N(C)CC3CCCO3)CC2)cc1` (stereo unspecified) were 1.17%, 2.22% (inactive) and 7.25%.
The like results for `NC(=O)c1ccc(NC(=O)COC(=O)c2c3c(nc4ccccc24)/C(=C\c2ccc4c(c2)OCO4)CCC3)cc1` were, in that order, 1.77%, 5.36% (inactive) and 8.9%.
`COc1ccccc1CNC(=O)c1cc(=O)c2ccccc2o1`: the % Hoechst-high responders was 2.39%, the % tubulin-high responders was 1.71% (inactive) and the toxicity was found to be 11.9%.
In the case of `COc1ccccc1C(=O)n1nc(-c2ccccc2)nc1N`, the % Hoechst-high responders stood at 2.45%, the % tubulin-high responders was 1.99% (inactive) and the toxicity was determined as 31.9%.
Taken in the same sequence, the figures for `O=C(Nc1ccn(Cc2ccccc2)n1)c1cccc(F)c1` were 3.02%, 4.62% (inactive) and 3.61%.
For the molecule `NS(=O)(=O)c1ccc(CCNC(=O)CCCn2c(SCC(=O)N3CCCC3)nc3ccsc3c2=O)cc1`, the % Hoechst-high responders was 2.7%, the % tubulin-high responders is 1.43% (inactive) and the toxicity was 6.34%.
The like results for `CCN(CC)c1ccc(NC(=O)c2ccc(Cl)nc2)cc1` were, in that order, 27%, 43% (active) and 38.6%.
As to `CCn1c(/C=C/Nc2ccccc2)[n+](CC)c2ccc(C(=O)OCC(F)(F)F)cc21`, the % Hoechst-high responders amounted to 3.06%, the % tubulin-high responders was 2.82% (inactive) and the toxicity came to 0.486%.
The like results for `Cc1[nH]n(-c2ccc(Cl)cc2)c(=O)c1/C=N/n1c(C)nc2ccccc2c1=O` were, in that order, 2.61%, 5.31% (inactive) and 6.25%.
For `CN(C)CCCn1c(SCCN2C(=O)c3ccccc3C2=O)nc2ccccc2c1=O`, the % Hoechst-high responders is 1.95%, the % tubulin-high responders was 2.16% (inactive) and the toxicity stood at 6.21%.
For the molecule `COc1cc2c(cc1OC)CN(C(=O)c1cc(=O)c3ccccc3o1)CC2`, the % Hoechst-high responders stood at 50.5%, the % tubulin-high responders is 42.7% (active) and the toxicity is 31.7%.
Taken in the same sequence, the figures for `CCOc1ccc(C2c3[nH]c4ccccc4c3CCN2Cc2cn(CC)nc2C)cc1` (stereo unspecified) were 3.06%, 2.78% (inactive) and 2.13%.
The like results for `CC(=O)c1ccc(S(=O)(=O)Nc2ccc(C(=O)NCC(c3ccccc3)N(C)C)cc2)cc1` (stereo unspecified) were, in that order, 1.41%, 1.91% (inactive) and 3.99%.
The like results for `O=C(Nc1ccn(Cc2ccc(F)cc2)n1)c1ccncc1` were, in that order, 1.77%, 2.77% (inactive) and 3.59%.
`COC(=O)c1ccccc1NS(=O)(=O)c1ccc2[nH]c(=O)[nH]c2c1`: the % Hoechst-high responders was determined as 5.36%, the % tubulin-high responders was 4.9% (inactive) and the toxicity came out at 0.144%.
As to `CCCCc1cc2c(s1)CCCC/C2=N/O`, the % Hoechst-high responders was found to be 1.99%, the % tubulin-high responders was 5.07% (inactive) and the toxicity was found to be 0.0044%.
The like results for `COc1ccc(-n2cc(CN(C)Cc3n[nH]c(=O)[nH]3)c(-c3cccc(F)c3)n2)cc1` were, in that order, 0.946%, 1.61% (inactive) and 7.39%.
Taken in the same sequence, the figures for `CCC(C)(C(=O)Nc1ccccc1C)N(C(=O)CNC(C)=O)c1ccc(C)cc1` (stereo unspecified) were 3.25%, 4.21% (inactive) and 4.1%.
The like results for `CCCC(=O)Nc1nc2ccc(NC(=O)c3cccnc3)cc2s1` were, in that order, 19.5%, 35.9% (active) and 55.8%.
With `COc1cccc(-n2c(SCC(=O)NC3CCCCC3)nc3n[nH]c(C)c3c2=N)c1`, the % Hoechst-high responders was 11.3%, the % tubulin-high responders is 18.4% (active) and the toxicity came out at 62.6%.
Turning to `COc1ccc(-c2csc(Nc3ccc(O)cc3)n2)cc1`, the % Hoechst-high responders was 4.55%, the % tubulin-high responders was 6.13% (inactive) and the toxicity was found to be 2.94%.
Taken in the same sequence, the figures for `Cn1cnnc1SCC(=O)Nc1ccc(N2CCOCC2)cc1` were 3.45%, 1.73% (inactive) and 7.15%.
Taken in the same sequence, the figures for `Cc1cc(C)c(C#N)c(SCC(=O)Nc2ccccc2)n1` were 2.87%, 3.04% (inactive) and 8.63%.
The like results for `O=C(Nc1cccc(F)c1)c1ccc(S(=O)(=O)N2CCCC2)cc1` were, in that order, 3.36%, 4.55% (inactive) and 7.13%.
As to `Nc1nonc1-n1nnc(C(=O)N/N=C/c2cc(Br)ccc2O)c1CSC1=NCCS1`, the % Hoechst-high responders came out at 0.673%, the % tubulin-high responders was 9.12% (inactive) and the toxicity is 24.4%.
With `CCCCC(=O)NNC(=S)NC(=O)C(c1ccccc1)c1ccccc1`, the % Hoechst-high responders stood at 1.83%, the % tubulin-high responders was 2.83% (inactive) and the toxicity was 2.74%.
The like results for `N/C(=N\OS(=O)(=O)c1cccc([N+](=O)[O-])c1)c1ccncc1` were, in that order, 2%, 1.6% (inactive) and 1.69%.

(Values after PubChem BioAssay AID2205 (University of Pittsburgh Molecular Library Screening Center, 2009).)
